Activity calls are given as the source filed them.
What was measured:
[1] = target: Albumin (Bos taurus) (UniProt P02769); test: compounds binding labelled BSA control protein – biochemical, small-molecule microarray, Alexa647 label, 635/667 nm fluorescence, artefact control for SMM control protein annotation, profiling panel (AID 1118); details: BSA-A647 binding, fluorescence 635 nm, higher = more signal;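 further: score merges 667 nm emission intensity and signal-to-noise per printed compound spot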
Sequence of Albumin (Bos taurus) (P02769 whole entry, looked up): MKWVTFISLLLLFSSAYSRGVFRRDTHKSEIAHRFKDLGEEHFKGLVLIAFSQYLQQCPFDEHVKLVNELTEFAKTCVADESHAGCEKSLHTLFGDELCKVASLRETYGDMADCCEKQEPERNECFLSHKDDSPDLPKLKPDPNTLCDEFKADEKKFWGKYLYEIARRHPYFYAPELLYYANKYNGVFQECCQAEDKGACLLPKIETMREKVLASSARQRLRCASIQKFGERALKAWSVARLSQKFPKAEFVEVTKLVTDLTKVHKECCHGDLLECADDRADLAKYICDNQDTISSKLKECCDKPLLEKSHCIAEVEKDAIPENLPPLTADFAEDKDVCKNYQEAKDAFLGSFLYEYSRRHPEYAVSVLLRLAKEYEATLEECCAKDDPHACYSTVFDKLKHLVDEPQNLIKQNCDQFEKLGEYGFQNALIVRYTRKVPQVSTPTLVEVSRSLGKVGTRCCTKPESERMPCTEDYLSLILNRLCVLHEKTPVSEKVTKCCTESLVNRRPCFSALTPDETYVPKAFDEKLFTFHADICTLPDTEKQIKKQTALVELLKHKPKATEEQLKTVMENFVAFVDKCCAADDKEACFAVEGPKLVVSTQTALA

[2] = probe aXIP binding to arrayed compounds – biochemical, NeuroSMM set, 635/667 nm fluorescence, primary screen (AID 1119); details: small-molecule microarray, higher = more signal, called active from +8 up or from −8 down;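 further: probe is the protein aXip251-270 applied at 1 µg/mL to compound-printed slides; binding of probe to printed compounds measured as 667 nm fluorescence plus signal to noise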
[3] = probe aNOTCH3 binding on compound microarray – biochemical, small-molecule microarray, 635/667 nm fluorescence, primary screen (AID 1120); details: higher = more signal;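 further: probe is a biotin-tagged antibody raised against NOTCH3 rather than NOTCH3 protein; score merges spot fluorescence near 667 nm with spot signal to noise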
[4] = probe aNOTCH2 binding on compound microarray – biochemical, small-molecule microarray, 635/667 nm fluorescence, primary screen (AID 1121); details: higher = more signal;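 further: score merges feature fluorescence read at 667 nm with its signal to noise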
[5] = target: Carbonic anhydrase 2 (Homo sapiens) (UniProt P00918); test: compounds binding carbonic anhydrase 2 – biochemical, small-molecule microarray, Alexa647-labelled CAII, profiling panel (AID 1122); details: CAII-A647 binding fluorescence, higher = more signal
[6] = COS7 lysate on small-molecule microarray, probe aHis, 635 nm (AID 1123); details: COS7 cell lysate, fluorescence, higher = more signal;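 further: z-score combines 667nm fluorescence intensity with signal-to-noise per printed compound spot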
[7] = probe aLAP1 signal on lysate-treated microarray – cell lysate, small-molecule microarray, COS7 lysate, primary screen (AID 1124); details: probe aLAP1, fluorescence, higher = more signal;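 further: lysate comes from COS7 cells expressing LAP1 and is applied at 0.3 µg/mL; score merges spot fluorescence near 667 nm with signal-to-noise over triplicate slides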
[8] = test system: Sam68 (KHDRBS1); test: compounds binding KHDRBS1 protein – biochemical, small-molecule microarray, 635 nm fluorescence, primary screen (AID 1125); details: higher = more signal;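 further: score merges 667 nm channel intensity with signal to noise over triplicate slides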
[9] = test system: Chordin-like protein 2 (CHRDL2); test: compounds binding chordin-like 2 – biochemical, small-molecule microarray, 635 nm fluorescence, primary screen (AID 1126); details: fluorescence 635 nm, higher = more signal;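 further: printed compound slides probed with Chrdl2 protein at 4 µg/mL for 1 h at 4 C; score merges 667 nm emission intensity with signal to noise over three replicate slides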
[10] = target: Concanavalin-A (Canavalia ensiformis) (UniProt P02866); test: compounds binding concanavalin A lectin – biochemical, small-molecule microarray, Alexa647 label, 635 nm, artefact control for SMM control protein annotation, primary screen (AID 1127); details: ConA-A647 binding fluorescence, higher = more signal;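 further: z combines 667 nm emission intensity with signal-to-noise across three replicate slides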
Sequence of Concanavalin-A (Canavalia ensiformis) (P02866 whole entry, looked up): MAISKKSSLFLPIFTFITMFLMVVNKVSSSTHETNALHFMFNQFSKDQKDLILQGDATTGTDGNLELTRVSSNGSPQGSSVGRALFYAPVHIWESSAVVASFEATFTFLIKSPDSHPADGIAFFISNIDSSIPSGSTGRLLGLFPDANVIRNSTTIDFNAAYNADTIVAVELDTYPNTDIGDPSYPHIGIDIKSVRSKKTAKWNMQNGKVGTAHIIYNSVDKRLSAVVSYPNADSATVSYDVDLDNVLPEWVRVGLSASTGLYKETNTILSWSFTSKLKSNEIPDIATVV

[11] = compounds binding Alexa647 anti-His antibody – biochemical, small-molecule microarray, 635 nm fluorescence, artefact control for SMM control protein annotation, primary screen (AID 1128); details: higher = more signal;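 further: score merges feature fluorescence with signal-to-noise for each printed compound spot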
[12] = test system: Human papillomavirus type 1a E7 protein (residues 1-88); test: HPV1a E7 small-molecule binders, primary screen, biochemical, small-molecule microarray, residues 1-88, 635 nm (AID 1129); details: small-molecule microarray binding, fluorescence 635 nm; higher = more signal
[13] = target: Focal adhesion kinase 1 (Homo sapiens) (UniProt Q05397); test: PTK2 protein binding on printed compound slides – biochemical, small-molecule microarray, 635/667 nm fluorescence, BSA, DTT, primary screen (AID 1130); details: 635 nm fluorescence, higher = more signal;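 further: composite of spot emission at 667 nm and signal to noise over triplicate slides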
Sequence of Focal adhesion kinase 1 (Homo sapiens) (Q05397 whole entry, looked up): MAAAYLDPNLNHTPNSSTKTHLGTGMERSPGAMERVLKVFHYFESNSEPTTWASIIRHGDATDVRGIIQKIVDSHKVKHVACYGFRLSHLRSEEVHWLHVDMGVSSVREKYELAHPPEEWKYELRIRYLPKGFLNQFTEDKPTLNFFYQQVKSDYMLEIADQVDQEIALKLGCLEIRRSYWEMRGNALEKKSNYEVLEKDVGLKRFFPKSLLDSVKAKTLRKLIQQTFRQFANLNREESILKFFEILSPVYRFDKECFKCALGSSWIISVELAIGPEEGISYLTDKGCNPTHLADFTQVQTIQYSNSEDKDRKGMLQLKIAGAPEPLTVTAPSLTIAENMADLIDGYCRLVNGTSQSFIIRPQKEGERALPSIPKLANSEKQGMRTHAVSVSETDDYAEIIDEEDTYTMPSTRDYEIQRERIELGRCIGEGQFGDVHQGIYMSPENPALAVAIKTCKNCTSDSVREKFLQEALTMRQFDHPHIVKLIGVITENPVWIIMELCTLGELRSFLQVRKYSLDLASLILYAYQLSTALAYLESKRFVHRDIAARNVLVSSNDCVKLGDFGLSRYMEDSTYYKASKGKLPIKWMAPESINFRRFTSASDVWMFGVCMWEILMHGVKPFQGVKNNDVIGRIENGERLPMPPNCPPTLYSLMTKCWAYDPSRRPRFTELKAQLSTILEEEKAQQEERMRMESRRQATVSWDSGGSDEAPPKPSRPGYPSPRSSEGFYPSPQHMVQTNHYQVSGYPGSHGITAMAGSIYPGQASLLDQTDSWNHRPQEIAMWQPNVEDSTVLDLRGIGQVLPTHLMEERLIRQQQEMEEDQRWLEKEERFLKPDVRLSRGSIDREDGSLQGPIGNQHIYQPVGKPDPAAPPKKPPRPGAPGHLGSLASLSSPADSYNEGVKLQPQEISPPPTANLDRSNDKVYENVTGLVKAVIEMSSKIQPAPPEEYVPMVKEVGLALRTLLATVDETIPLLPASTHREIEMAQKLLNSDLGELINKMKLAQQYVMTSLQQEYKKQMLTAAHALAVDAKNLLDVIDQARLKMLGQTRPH

[14] = test system: Fibrinogen (Alexa647-labelled); test: Alexa647-fibrinogen binding to printed small molecules – biochemical, small-molecule microarray, 635/667 nm fluorescence, artefact control for SMM control-protein annotation, profiling panel (AID 1131); details: fibrinogen-A647 binding fluorescence, higher = more signal;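 further: z-score merges 667 nm fluorescence with per-spot signal-to-noise over triplicate slides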
[15] = target: Follistatin (Homo sapiens) (UniProt P19883); test: FST protein binding to printed compounds – biochemical, small-molecule microarray, 635/667 nm fluorescence, primary screen (AID 1132); details: 635 nm fluorescence, higher = more signal
Sequence of Follistatin (Homo sapiens) (P19883 whole entry, looked up): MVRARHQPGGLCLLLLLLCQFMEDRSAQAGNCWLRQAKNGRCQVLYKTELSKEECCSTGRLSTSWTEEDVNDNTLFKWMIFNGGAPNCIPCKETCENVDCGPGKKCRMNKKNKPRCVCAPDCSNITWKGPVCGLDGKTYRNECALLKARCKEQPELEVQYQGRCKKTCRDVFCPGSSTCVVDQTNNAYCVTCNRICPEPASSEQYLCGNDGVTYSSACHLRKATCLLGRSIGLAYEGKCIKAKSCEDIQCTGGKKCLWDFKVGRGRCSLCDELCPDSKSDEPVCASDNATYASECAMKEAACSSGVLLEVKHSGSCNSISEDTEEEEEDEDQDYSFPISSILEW

[16] = target: Fibroblast growth factor 2 (Homo sapiens) (UniProt P09038); test: basic fibroblast growth factor binding to printed compounds – biochemical, small-molecule microarray, 635/667 nm fluorescence, primary screen (AID 1133); details: FGF2, fluorescence 635/667, higher = more signal
Sequence of Fibroblast growth factor 2 (Homo sapiens) (P09038 whole entry, looked up): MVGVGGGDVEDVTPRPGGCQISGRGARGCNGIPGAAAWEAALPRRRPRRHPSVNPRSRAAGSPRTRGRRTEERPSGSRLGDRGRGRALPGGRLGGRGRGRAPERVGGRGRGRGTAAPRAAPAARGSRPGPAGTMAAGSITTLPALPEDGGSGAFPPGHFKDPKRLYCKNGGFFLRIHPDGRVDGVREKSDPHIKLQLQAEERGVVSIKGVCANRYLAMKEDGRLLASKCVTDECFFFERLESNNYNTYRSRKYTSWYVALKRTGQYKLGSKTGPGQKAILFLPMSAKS

[17] = JC-1 mitochondrial potential readout, lung cancer cells – cell-based, A549, JC-1 fluorescence, basal, 24 h, 100 nL, profiling panel (AID 1138); details: higher = more signal;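 further: A549 lung adenocarcinoma cells under basal conditions with no added stimulus; test concentration not given here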
[18] = test system: Lefty1; test: Lefty1 protein binding to printed compounds – biochemical, small-molecule microarray, 635/667 nm fluorescence, primary screen (AID 1139); details: fluorescence 635/667, higher = more signal
[19] = test system: wheat germ agglutinin (Triticum aestivum), Alexa647-labelled; test: Alexa647-WGA lectin binding to printed small molecules – biochemical, small-molecule microarray, 635/667 nm fluorescence, artefact control for SMM control-protein annotation, profiling panel (AID 1140); details: WGA-A647 binding, 635 nm fluorescence, higher = more signal;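 further: score merges 667 nm feature emission with signal to noise over triplicate slides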
[20] = target: Luciferin 4-monooxygenase (Photinus pyralis) (UniProt P08659); test: inhibition of purified Photinus pyralis luciferase – biochemical, luminescence, purified enzyme, 2006 set, primary screen (AID 1141); details: purified firefly luciferase, SteadyGlo luminescence, 30 min; higher = more signal, called active from +8 up or from −8 down;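 further: cell-free assay with purified firefly luciferase at 100 ng per well in PBS; test concentration not given here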
Sequence of Luciferin 4-monooxygenase (Photinus pyralis) (P08659 whole entry, looked up): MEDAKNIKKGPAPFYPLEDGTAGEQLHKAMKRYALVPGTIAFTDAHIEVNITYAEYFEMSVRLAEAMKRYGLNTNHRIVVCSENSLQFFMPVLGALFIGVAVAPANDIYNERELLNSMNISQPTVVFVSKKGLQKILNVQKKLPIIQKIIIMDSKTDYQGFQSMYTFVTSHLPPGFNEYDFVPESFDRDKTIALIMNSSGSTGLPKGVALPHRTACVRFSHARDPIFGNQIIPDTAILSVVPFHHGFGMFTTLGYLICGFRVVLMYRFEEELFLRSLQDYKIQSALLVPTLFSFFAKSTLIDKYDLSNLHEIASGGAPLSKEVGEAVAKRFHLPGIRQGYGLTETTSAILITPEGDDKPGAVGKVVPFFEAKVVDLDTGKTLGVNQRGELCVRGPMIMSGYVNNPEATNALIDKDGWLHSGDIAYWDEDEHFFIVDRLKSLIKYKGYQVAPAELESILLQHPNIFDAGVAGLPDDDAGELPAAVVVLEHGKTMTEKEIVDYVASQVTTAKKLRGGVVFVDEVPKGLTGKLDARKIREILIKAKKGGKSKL

| SMILES | composite z-score [1] | composite Z-score [2] | composite z-score [3] | composite z-score [4] | composite z-score [5] | composite z-score [6] | composite z-score [7] | composite z-score [8] | composite z-score [9] | composite z-score [10] | composite z-score [11] | composite z-score [12] | composite z-score [13] | composite z-score [14] | composite z-score [15] | composite z-score [16] | z-score [17] | composite z-score [18] | composite z-score [19] | z-score [20] |
| --- | --- | --- | --- | --- | --- | --- | --- | --- | --- | --- | --- | --- | --- | --- | --- | --- | --- | --- | --- | --- |
| Cc1ccc([C@H]2C(C(=O)O)=CCN2S(=O)(=O)c2ccc(C)cc2)cc1 | 0.899 | -0.168 (inactive) | -0.0299 | -0.109 | 0.825 | 1.21 | 0.584 | 0.539 | -0.518 | 1.02 | 0.388 | 0.64 | 1.36 | -0.169 | 0.585 | -0.6 | -0.575 | 0.0829 | 0.572 | 0.838 (inactive) |
| COc1ccc([Si](C)(C)[C@H]2[C@H](CC(=O)N3CCC[C@H]3CO)O[C@@]3(C(=O)N(Cc4cccc(N5CCOC5=O)c4)c4ccccc43)[C@@H]2C)cc1 | -0.185 | -0.0054 (inactive) | -0.095 | -0.151 | 0.334 | 0.626 | 0.218 | 1.26 | 1.36 | 0.996 | 1.3 | 0.883 | 0.266 | 0.405 | 1.42 | 1.64 | 1.1 | 1.47 | 0.149 | 0.526 (inactive) |
| C=CCOC(=O)[C@H]1[C@@H]2C(=O)O[C@@H](c3ccccc3)[C@@H](c3ccccc3)N2[C@@H](c2ccc(OCCOC(=O)[C@H]3C[C@H]4C(=O)N[C@@H](CCCCN(C)C)C(=O)N4[C@H]3c3cccc(OCCO)c3)cc2)[C@]12C(=O)Nc1ccc(I)cc12 | -0.427 | 0.715 (inactive) | 0.0306 | -0.154 | 0.228 | 0.986 | -0.0143 | 1.3 | 1.39 | 1.12 | 0.977 | 1.18 | 0.205 | 0.571 | 1.35 | 1.36 | -1.66 | 1.6 | 0.705 | -0.49 (inactive) |
| O=C1O[C@H](c2ccccc2)[C@H](c2ccccc2)N2[C@H]1[C@@H](C(=O)NC[C@H](O)c1ccccc1)[C@]1(C(=O)Nc3ccc(C#CC4=CCCCC4)cc31)[C@H]2c1ccccc1OCCO | 0.395 | 0.0371 (inactive) | 0.0527 | -0.0614 | 0.343 | 1.32 | 0.522 | 1.32 | -0.0358 | 0.978 | 1.24 | 1.19 | 0.661 | 0.86 | 1.1 | 0.198 | -1.76 | 0.632 | 1.05 | -0.758 (inactive) |
| CCCC[C@@H]1C[C@H]1[C@@H](NC(=O)c1cccnc1)c1ccc(Cl)cc1 | -1.41 | -0.29 (inactive) | -0.429 | -0.185 | -0.404 | 0.878 | -0.271 | -1.27 | -1.95 | -2.03 | -1.38 | -2.87 | -0.518 | -2.97 | -2.16 | -2.46 | 0.66 | -2.59 | -1.72 | 0.928 (inactive) |

Source: PubChem BioAssay
